Data from PubChem BioAssay AID1159580 (chemical genetic matrix, 2015).
Several values for one entry are separate records, joined by “and”; a condition that tells them apart may be missing. Identical values can stand only once. Screen size: about 5,500 compounds; about 2,000 (36%) were called active. About 18% were inconclusive and are not listed. Cut-off read from the data, not from the text of the source: active = normalized growth mostly below about 0.91 (no sharp cut-off); inconclusive = no clear call, values can overlap the other calls; inactive = mostly above about 0.92. Some of the results follow.

Test: chemical genetic growth profiling, strain panel (AID 1159580);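 note: tested at 20 µM; growth read once vehicle control cultures reached saturation at 30 °C; 1 = growth at the plate median or of vehicle wells; lower values mean less growth of the strain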
Conditions: S. cerevisiae deletion strains, growth OD

Measured: normalized growth

CC1(C)S[C@@H]2[C@H](NC(=O)[C@@H](N)c3ccc(O)cc3)C(=O)N2[C@H]1C(=O)O
inactive: locus YAL013W, strain DEP1, hits give low values 1.01 | locus YAL021C, strain ccr4, hits give low values 0.97 | locus YAL026C, strain drs2, hits give low values 0.976 | locus YAL030W, strain snc1, hits give low values 0.999 | locus YBL061C, strain skt5, hits give low values 1.01 | locus YBR009C, strain hhf1, hits give low values 0.951 | locus YBR021W, strain FUR4, hits give low values 1 | locus YBR023C, strain chs3, hits give low values 0.996 | locus YBR171W, strain sec66, hits give low values 0.987 | locus YBR229C, strain ROT2, hits give low values 1 | locus YBR231C, strain swc5, hits give low values 1 | locus YBR279W, strain paf1, hits give low values 0.99 | locus YCL011C, strain gbp2, hits give low values 0.988 | locus YCL016C, strain dcc1, hits give low values 0.992 | locus YCL029C, strain bik1, hits give low values 1.01 | locus YCL069W, strain vba3, hits give low values 0.989 | locus YCR088W, strain abp1, hits give low values 0.983 | locus YDL005C, strain med2, hits give low values 0.993 | locus YDL035C, strain GPR1, hits give low values 1.02 | locus YDL040C, strain nat1, hits give low values 0.995 | locus YDL074C, strain BRE1, hits give low values 1.01 | locus YDL101C, strain DUN1, hits give low values 1.01 | locus YDL185W, strain tfp1, hits give low values 0.997 | locus YDL192W, strain arf1, hits give low values 1 | locus YDR001C, strain nth1, hits give low values 0.964 | locus YDR069C, strain doa4, hits give low values 1.01 | locus YDR101C, strain arx1, hits give low values 1 | locus YDR137W, strain rgp1, hits give low values 0.938 | locus YDR159W, strain sac3, hits give low values 0.991 | locus YDR162C, strain NBP2, hits give low values 1.03 | locus YDR195W, strain ref2 0.98 | locus YDR297W, strain sur2, hits give low values 0.998 | locus YDR318W, strain mcm21, hits give low values 0.998 | locus YDR334W, strain swr1, hits give low values 0.982 | locus YDR335W, strain msn5, hits give low values 0.996 | locus YDR388W, hits give low values 1.01 | locus YDR392W, strain spt3, hits give low values 0.936 | locus YDR502C, strain sam2, hits give low values 0.999 | locus YEL003W, strain gim4, hits give low values 0.991 | locus YEL037C, strain rad23, hits give low values 0.983 | locus YEL061C, strain CIN8 (second series), hits give low values 0.988 | locus YEL061C, strain CIN8, hits give low values 1.01 | locus YER015W, strain faa2, hits give low values 0.998 | locus YER016W, strain bim1, hits give low values 0.967 | locus YER110C, hits give low values 1.01 | locus YER111C, strain swi4, hits give low values 0.98 | locus YER155C, strain BEM2 (second series), hits give low values 0.996 | locus YER155C, strain BEM2, hits give low values 1 | locus YER167W, strain BCK2, hits give low values 1.01 | locus YFR010W, strain ubp6, hits give low values 0.987 | locus YGL078C, strain dbp3, hits give low values 1 | locus YGL086W, strain mad1, hits give low values 0.994 | locus YGL167C, strain pmr1, hits give low values 1.01 | locus YGL173C, strain kem1, hits give low values 1.02 | locus YGL227W, strain vid30, hits give low values 1 | locus YGL240W, strain doc1, hits give low values 1.02 | locus YGL248W, strain PDE1, hits give low values 1.02 | locus YGL253W, strain hxk2, hits give low values 0.99 | locus YGR078C, strain PAC10, hits give low values 1 | locus YGR135W, strain pre9, hits give low values 0.986 | locus YGR252W, strain gcn5, hits give low values 0.954 | locus YHR013C, strain ard1, hits give low values 1.03 | locus YHR027C, strain rpn1, hits give low values 0.989 | locus YHR030C, strain SLT2, hits give low values 1.01 and 1.03 | locus YHR079C, strain IRE1 (second series), hits give low values 0.996 | locus YHR079C, strain IRE1, hits give low values 1.06 | locus YHR094C, strain hxt1, hits give low values 1 | locus YHR129C, strain ARP1, hits give low values 1.01 | locus YHR142W, strain chs7, hits give low values 0.982 | locus YHR200W, strain rpn10, hits give low values 0.995 | locus YIL066C, strain RNR3, hits give low values 1.03 | locus YIL073C, strain SPO22, hits give low values 1.04 | locus YIL125W, strain kgd1, hits give low values 1 | locus YIR030C, strain dcg1, hits give low values 1 | locus YJL092W, strain hpr5, hits give low values 0.991 | locus YJL095W, strain BCK1 (second series), hits give low values 0.983 | locus YJL095W, strain BCK1, hits give low values 1.02 and 1.06 | locus YJL115W, strain asf1, hits give low values 0.979 | locus YJL129C, strain trk1, hits give low values 1 | locus YJL134W, strain LCB3, hits give low values 1.01 | locus YJL154C, strain vps35, hits give low values 0.991 | locus YJL164C, strain tpk1, hits give low values 0.995 | locus YJL166W, strain qcr8, hits give low values 1.02 | locus YJL168C, strain set2, hits give low values 0.997 | locus YJL187C, strain SWE1 (second series), hits give low values 1.01 | locus YJL187C, strain SWE1, hits give low values 0.998 | locus YJR043C, strain POL32, hits give low values 1.01 | locus YJR066W, strain TOR1, hits give low values 1.01 | locus YJR075W, strain HOC1, hits give low values 1.02 | locus YKL009W, strain mrt4, hits give low values 1.02 | locus YKL068W, hits give low values 1 | locus YKL085W, strain MDH1 (second series), hits give low values 1.01 | locus YKL085W, strain MDH1, hits give low values 1.01 | locus YKL160W, strain elf1, hits give low values 1.01 | locus YKR001C, strain vps1, hits give low values 0.982 | locus YKR026C, strain gcn3, hits give low values 1.07 | locus YKR091W, strain srl3, hits give low values 1 | locus YLL001W, strain dnm1, hits give low values 1.02 | locus YLL026W, hits give low values 0.992 | locus YLL041C, strain sdh2, hits give low values 0.999 | locus YLR027C, strain aat2, hits give low values 0.993 | locus YLR039C, strain RIC1, hits give low values 1 | locus YLR058C, strain SHM2, hits give low values 1.01 | locus YLR102C, strain apc9, hits give low values 0.997 | locus YLR113W, strain HOG1, hits give low values 1.04 | locus YLR221C, strain rsa3, hits give low values 0.991 | locus YLR258W, strain gsy2, hits give low values 0.991 | locus YLR262C, strain YPT6 (second series), hits give low values 0.975 | locus YLR262C, strain YPT6, hits give low values 1.09 | locus YLR268W, strain sec22, hits give low values 1.01 | locus YLR320W, strain mms22, hits give low values 0.987 | locus YLR330W, strain CHS5, hits give low values 1.01 | locus YLR342W, strain FKS1 (second series), hits give low values 0.974 | locus YLR342W, strain FKS1, hits give low values 1.01 | locus YLR357W, strain rsc2, hits give low values 1.02 | locus YLR370C, strain arc18, hits give low values 0.999 | locus YLR371W, strain rom2, hits give low values 0.991 | locus YLR384C, strain iki3, hits give low values 0.989 | locus YLR418C, strain cdc73, hits give low values 0.994 | locus YML016C, strain PPZ1, hits give low values 1.01 | locus YML032C, strain rad52, hits give low values 1.01 | locus YML120C, strain ndi1, hits give low values 0.997 | locus YML124C, strain tub3, hits give low values 0.985 | locus YMR058W, strain fet3, hits give low values 0.995 | locus YMR078C, strain ctf18, hits give low values 0.994 | locus YMR125W, strain sto1, hits give low values 0.998 | locus YMR129W, hits give low values 0.988 | locus YMR205C, strain PFK2, hits give low values 1 | locus YMR223W, strain ubp8, hits give low values 0.997 | locus YMR231W, strain pep5, hits give low values 1 | locus YMR263W, strain SAP30, hits give low values 1 | locus YMR307W, strain GAS1, hits give low values 0.969 | locus YNL067W, strain RPL9B, hits give low values 1.01 | locus YNL071W, strain lat1, hits give low values 0.984 | locus YNL153C, strain GIM3, hits give low values 1 | locus YNL183C, strain NPR1, hits give low values 1 | locus YNL209W, strain ssb2, hits give low values 0.995 | locus YNL233W, strain BNI4, hits give low values 1.02 | locus YNL248C, strain rpa49, hits give low values 1.03 | locus YNL250W, strain rad50, hits give low values 1 | locus YNL271C, strain bni1, hits give low values 1 | locus YNL298W, strain CLA4, hits give low values 0.984 | locus YNL307C, strain MCK1, hits give low values 1.03 | locus YNL322C, strain KRE1 (second series), hits give low values 1 | locus YNL322C, strain KRE1, hits give low values 1.01 | locus YNR049C, strain mso1, hits give low values 0.985 | locus YNR052C, strain pop2, hits give low values 0.999 | locus YOL012C, strain htz1 1.31 | locus YOL147C, strain pex11, hits give low values 1.01 | locus YOR001W, strain rrp6, hits give low values 0.997 | locus YOR061W, strain CKA2, hits give low values 1.02 | locus YOR069W, strain VPS5, hits give low values 1.01 | locus YOR070C, strain gyp1, hits give low values 0.999 | locus YOR080W, strain dia2, hits give low values 1.01 | locus YOR083W, strain WHI5, hits give low values 1.03 | locus YOR106W, strain vam3, hits give low values 1 | locus YOR136W, strain idh2, hits give low values 0.994 | locus YOR144C, strain elg1, hits give low values 0.991 | locus YOR184W, strain ser1, hits give low values 1.03 | locus YOR231W, strain MKK1, hits give low values 1.05 | locus YOR265W, strain rbl2, hits give low values 0.997 | locus YOR270C, strain vph1, hits give low values 0.962 | locus YOR290C, strain snf2, hits give low values 0.975 | locus YOR316C, strain cot1, hits give low values 0.999 | locus YPL051W, strain arl3, hits give low values 1.01 | locus YPL078C, strain atp4, hits give low values 1.01 | locus YPL106C, strain sse1, hits give low values 0.974 | locus YPL240C, strain hsp82, hits give low values 0.993 | locus YPL241C, strain CIN2, hits give low values 1.01 | locus YPL256C, strain CLN2, hits give low values 1.05 | locus YPR119W, strain clb2, hits give low values 1 | locus YPR141C, strain kar3, hits give low values 1.03 | locus YPR163C, strain tif3, hits give low values 1 | locus YPR167C, strain met16, hits give low values 0.998 | strain wtn01, hits give low values 0.976
